# Assay results reported in PubChem BioAssay AID1376 (SRMLSC, 2008).
# About 530 (0.24%) of roughly 220,000 compounds were called active. The list comes from a sample in which actives are over-represented; it also holds similar structures and randomly drawn compounds. Measured potencies and affinities stand elsewhere. Values without a mark were called inactive. Rule as the data show it: active = inhibition above about 13%; inconclusive = no clear call, values can overlap the other calls; inactive = below that.
# Molecular target: Bifunctional protein GlmU (Mycobacterium tuberculosis (strain ATCC 25618 / H37Rv)) (UniProt P9WMN3)
# Sequence (P9WMN3 whole entry, looked up): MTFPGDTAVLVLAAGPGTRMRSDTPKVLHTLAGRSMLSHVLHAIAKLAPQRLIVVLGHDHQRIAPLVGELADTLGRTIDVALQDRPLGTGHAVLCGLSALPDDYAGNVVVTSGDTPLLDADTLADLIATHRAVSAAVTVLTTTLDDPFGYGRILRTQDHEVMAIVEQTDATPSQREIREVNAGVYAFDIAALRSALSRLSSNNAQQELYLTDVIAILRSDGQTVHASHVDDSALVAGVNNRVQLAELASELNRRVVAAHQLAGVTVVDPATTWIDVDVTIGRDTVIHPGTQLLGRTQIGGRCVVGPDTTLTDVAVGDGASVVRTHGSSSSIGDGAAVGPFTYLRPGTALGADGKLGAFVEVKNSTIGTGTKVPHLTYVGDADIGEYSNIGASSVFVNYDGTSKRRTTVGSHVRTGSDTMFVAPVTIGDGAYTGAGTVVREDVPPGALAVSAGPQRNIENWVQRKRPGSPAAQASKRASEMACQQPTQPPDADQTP
# Test: inhibition of mycobacterial GlmU enzyme – biochemical, glucosamine-1-phosphate acetyltransferase (AID 1376);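 also: 0% = complete reaction with vehicle and 100% = reaction without substrate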
# Conditions: M. tuberculosis GlmU acetyltransferase enzyme assay; hits give high values;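 tested at 30 µM in the primary screen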
row,Compound,inhibition
1,NC(=O)CSc1nnc(Cn2cnc3ccccc32)o1,-3.79%
2,CCOc1ccc(/C=C(/NC(=O)c2ccc(Cl)cc2)C(=O)O)cc1OCC,-0.87%
3,COc1ccc(NC(=O)/C(Cl)=C(/Cl)S(=O)Cc2ccc(Cl)cc2)cn1 (stereo not drawn),11.8%
4,Nc1c(C(=O)N2CCOCC2)sc(=S)n1-c1ccccc1,13.9% (active)
5,Cc1cc(/C=C2\C(=O)NC(=O)N(Cc3ccccc3Cl)C2=O)c(C)n1-c1ccc(C(=O)O)cc1,-0.15%
6,Cc1ccc(C(=O)/C=C\Nc2ccc(C)c(C)c2)cc1,-4.99%
7,COc1ccc(/C=C2/C(=N)N3C(=NC2=O)Sc2cc(S(C)(=O)=O)ccc23)cc1OC,3.31%
8,Cc1noc(NS(=O)(=O)c2ccc(N/C=C\C(=O)c3cccs3)cc2)c1C,13.3% (active)
9,COc1ccc(CCn2c(-c3cc([N+](=O)[O-])cc([N+](=O)[O-])c3)nc3nc4ccccc4nc32)cc1OC,1.37%
10,CN(C)S(=O)(=O)c1ccc(C(=O)NCc2ccco2)cc1,7.54%
11,Cn1c(SCC(=O)N2CCOCC2)nnc1-c1ccc2ncccc2c1,13.7% (active)
12,CC(C)(C)NC(=S)Nc1ccc(Nc2ccccc2)cc1,13.4% (active)
13,O=C(CSc1nnc(-c2ccncc2)n1Cc1ccco1)Nc1nc(-c2ccccc2)cs1,-0.09%
14,COc1ccc(C2(C)NC(=O)N(CC(=O)NCCC3=CCCCC3)C2=O)cc1OC (stereo not drawn),-7.87%
15,Cc1ccc(C2=N/C(=C\N(C)C)C(=O)O2)cc1,1.44%
16,O=C(CSc1nc2ccccc2[nH]1)Nc1ccc(F)cc1,-1.92%
17,CN(C)CCCOc1cccc(Oc2ccccc2)c1,-1.51%
18,Cc1ccc(C2=CC(C)(c3ccc(C)cc3)Nc3nc(C(F)(F)F)nn32)cc1 (stereo not drawn),-1.89%
19,CS(=O)(=O)N1CCC(C(=O)N2CCN(Cc3ccccc3)CC2)CC1,0.44%
20,O=C(NC12CC3CC(CC(C3)C1)C2)c1ccccc1,-3.83%
21,S=C(NCCc1ccccn1)Nc1cccc(Cl)c1,2.84%
22,CCOC(=O)C1=C(N)N(c2ccccc2)C(=O)C1,1.91%
23,FC(F)(F)c1cnc(NNC(=S)Nc2cccnc2)c(Cl)c1,2.72%
24,CC1CN(/C(=N\S(=O)(=O)c2ccccc2)c2ccccc2)CC(C)O1 (stereo not drawn),-2.86%

row,Compound,inhibition
1,O=C1c2ccccc2C(=O)N1OCc1ccc(Cl)cc1,-2.04%
2,Cc1cc(NC(=O)CCCn2nc([N+](=O)[O-])cc2C)no1,0.02%
3,CCOc1ccc(CNC(=O)CCS(=O)(=O)Cc2ccc(C)cc2)cc1OC,2.73%
4,O=c1c2ccccc2nc(N2CCCC2)n1-c1ccccc1,13.9% (active)
5,CCOc1ccccc1CNc1ccc(O)cc1,12.9% (active)
6,Cc1ccc(NC(=O)CN2C(=O)S/C(=C/c3ccc(O)c([N+](=O)[O-])c3)C2=O)cc1C,14.8% (active)
7,O=c1c(C(c2ccc(Cl)cc2)c2c(O)nc3n(c2=O)CCS3)c(O)nc2n1CCS2,9.88%
8,CC1=NN(c2ccccc2)C(=O)/C1=C/c1c(O)[nH]c(=S)[nH]c1=O,-4.55%
9,CCN=C1S/C(=C\c2cc(OCC)c(O)cc2Br)C(=O)N1CC,-1.66%
10,CCCNC(=O)Nc1ccsc1C(=O)OC,-1.89%
11,O=C1CN(/N=C/c2ccc([N+](=O)[O-])o2)C(=O)N1,0.61%
12,COc1ccc(COc2ccccc2C(N)=O)cc1F,3.33%
13,CN(C(=O)COc1ccccc1C(=O)NCCc1ccccc1)c1ccccc1,1.19%
14,CCCCOc1nc2ccccc2nc1C(C#N)S(=O)(=O)c1ccccc1 (stereo not drawn),3.84%
15,Cc1ccccc1Nc1nc(N)nc(COC(=O)c2cccn2C)n1,2.68%
16,CCOc1ccccc1NC1=C(Cl)C(=O)N(c2ccccc2)C1=O,0.96%
17,COc1cccc(C2C=C(c3ccc(Br)s3)Nc3ncnn32)c1OC (stereo not drawn),0.77%
18,Cc1ccc(/C=C2\SC(=S)N(C(Cc3ccccc3)C(=O)O)C2=O)cc1 (stereo not drawn),5.14%
19,O=C1NC(Cc2c[nH]c3ccccc23)C(=O)N1Cc1ccc(CN2C(=O)NC(Cc3c[nH]c4ccccc34)C2=O)cc1 (stereo not drawn),3.5%
20,CCn1ncc(Br)c1C(=O)Nc1ccn(C23CC4CC(CC(C4)C2)C3)n1,-4.08%
21,CCN(CC)S(=O)(=O)c1cc(NS(=O)(=O)c2cc(Cl)ccc2Cl)ccc1C,3.03%
22,CC1(c2ccccc2)CC(C)(C)N2C(=O)Cc3cccc1c32 (stereo not drawn),2.59%
23,Fc1ccc(OCc2nn3c(Cn4nnc5ccccc54)nnc3s2)cc1,3.23%
24,Cn1cnnc1SCc1cccc(Br)c1,2.34%

row,Compound,inhibition
1,COc1ccccc1CCc1nnc(CCC(=O)NC(C)Cc2ccsc2)o1 (stereo not drawn),1.67%
2,Cc1cc(C)n(CCc2nc(-c3ccc(C(C)(C)C)cc3)cs2)n1,-7.47%
3,O=c1/c(=C/c2ccccn2)sc2nc3ccccc3n12,3.31%
4,O=C(Nc1cccc(Cl)c1)Nc1nnc(CSCCOc2ccc(Cl)cc2)s1,-7.81%
5,Cc1ccc(OCc2ccc(C(=O)Nc3nc4ccccc4n3C)o2)c([N+](=O)[O-])c1,2.65%
6,COc1ccc(OC)c(C(c2c(O)c3ccccc3oc2=O)c2c(C)n(C)n(-c3ccccc3)c2=O)c1 (stereo not drawn),13.2% (active)
7,COc1ccc(-c2cc(C(=O)N3CCN(c4ccccc4OC)CC3)no2)cc1OC,-2.36%
8,Cc1ccc(-n2c(Cc3ccccc3)nnc2SCC(=O)NNC(=O)Cc2ccccc2)cc1,2.04%
9,O=C(Nc1cccc(S(=O)(=O)N2CCOCC2)c1)c1ccc(Cl)c([N+](=O)[O-])c1,-7.13%
10,COc1ccc(NC(=O)C2=C(C)Nc3nc(CCCO)nn3C2c2ccc(OC)c(OC)c2)cc1 (stereo not drawn),6.23%
11,Cc1ccc(Sc2cc(C(F)(F)F)nc(N(C)C)n2)cc1,-0.68%
12,COc1ccc(CN2C(=O)NC(=O)/C(=C/c3ccc([N+](=O)[O-])s3)C2=O)cc1,6.92%
13,COc1ccc(OCc2n[nH]c(=S)o2)cc1,2.56%
14,CC(=O)N=c1sc2ccccc2n1C,-1.3%
15,NC(=O)c1ccccc1NC(=O)Nc1cccc2ccccc12,-1.2%
16,Cn1c2ccccc2c2cc(C(=O)N3CCN(CCO)CC3)sc21,12.8% (active)
17,Cc1ccc(C(=O)N/N=C\c2ccc(-c3ccc(Cl)c(Cl)c3)o2)cn1,-1.63%
18,CC1=NN(c2ccccc2)C(=O)/C1=C/c1c(O)n(-c2ccc(F)c(Cl)c2)[nH]c1=O,13.6% (active)
19,CCOC(=O)C(NC(C)=O)(OCc1ccccc1)C(F)(F)F (stereo not drawn),1.91%
20,CC12CCC(C/C1=N\OC(=O)c1ccc(F)cc1)C2(C)C (stereo not drawn),1.74%
21,Cc1onc(-c2ccccc2)c1C(=O)N1CCc2ccccc21,-2.16%
22,O=C1CCCC(O)=C1N=Nc1ccc(C(=O)O)cc1,13.3% (active)
23,CCCCNC(=O)Oc1cc(CCl)on1,-3.53%
24,O=C(CN(CC1CCCO1)C(=O)CNS(=O)(=O)c1ccc(Cl)cc1)NCC1CCCO1 (stereo not drawn),-2.4%

row,Compound,inhibition
1,Cc1cccc(-c2nc3c(c(SCC(N)=O)n2)CCCC3)c1,14.5% (active)
2,O=C(CS(=O)(=O)Cc1ccccc1)Nc1ccccc1Cl,-1.63%
3,CCOC(=O)c1[nH]c(=O)[nH]c1CN(Cc1ccco1)Cc1[nH]c(=O)[nH]c1C(=O)OCC,2.03%
4,CC(=O)N1CC=CC1(C)C(=O)NCc1cc(F)cc(C(F)(F)F)c1 (stereo not drawn),-2.53%
5,COc1ccc(CC(=O)N/N=C/c2ccc(-c3cccc(C(=O)O)c3)o2)cc1OC,9.43%
6,Cc1ccc(C)c(Cn2nnc3c(=O)[nH]c(C(=O)NCC4CCCO4)nc32)c1 (stereo not drawn),0.99%
7,O=C(c1ccc(O)cc1)c1ccc(C(=O)O)c(C(=O)O)c1,12.8% (active)
8,CN(Cc1ccncc1)C1CC(=O)N(c2ccc(F)cc2)C1=O (stereo not drawn),5.02%
9,Cc1ccccc1NC(=O)Cn1nc(-c2ccccc2)nc1-c1ccccc1,1.21%
10,Cc1[nH]n(C2=NCCS2)c(=O)c1N=Nc1cccc(C(F)(F)F)c1,-0.55%
11,COc1ccc(C2CC(=O)c3cc(OC)c(OC)cc32)cc1OC (stereo not drawn),-0.52%
12,Cn1cnc([N+](=O)[O-])c1S(=O)(=O)c1cccc(Cl)c1,14.8% (active)
13,COc1ccccc1N1CCN(CCN2C(=O)CC(=C3c4ccccc4-c4ccccc43)C2=O)CC1,4.68%
14,Oc1ccc(N=Nc2ccc(Br)cc2)c(O)c1,7.96%
15,O=C(NCCO)c1ccc2nc(-c3ccco3)c(-c3ccco3)nc2c1,5.04%
16,O=S(=O)(NCc1ccccc1)c1ccc(F)cc1Br,6.02%
17,CCOc1cc(S(=O)(=O)NCCc2ccccc2C)c(OCC)cc1-n1cnnn1,1.72%
18,CCOC(=O)C1=C(NC#N)OC(C)=C(C)C1c1ccc(O)cc1 (stereo not drawn),-6.11%
19,CCn1ncc(/C=C2/SC(=S)NC2=O)c1C,11.3%
20,COc1cc(N=c2ssnc2Cl)cc(OC)c1OC,14.1% (active)
21,NC(=O)c1ccccc1NC(=O)Nc1ccc(F)c(Cl)c1,-5.33%
